For assay [1], the target named is guinea pig Sigma Receptor, Non-selective Binding, SIGMAR1 (gene 100135589) (UniProt Q60492). In words: NVS_OR_gSIGMA_NonSelective: NovaScreen (NVS) Nuclear Receptor Binding Assay for guinea pig Sigma Receptor, Non-selective Binding (AID 2283367). Put shortly:
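Radioligand displacement on guinea pig brain membranes, read by filter-based scintillation counting 1 h after dosing. Loss of signal versus DMSO; initial duplicate single-point screen at 25 uM, actives followed in concentration series.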

Assay [2] concerns guinea pig Dopamine Transporter (DAT), gene 100714898. In words: NVS_TR_gDAT: NovaScreen (NVS) Transporter Assay for guinea pig Dopamine Transporter (DAT) (AID 2283369).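 Further: active compounds lower bound radioligand signal relative to DMSO.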 The method, boiled down:
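Test chemicals were incubated 2 h with guinea pig striatal membranes and a radioligand; bound label was separated by filtration and counted. Screening ran at 25 uM, followed by concentration-response testing to a 50 uM maximum.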

The target in assay [3] is human Dopamine Transporter (DAT), SLC6A3 (gene 6531) (UniProt Q01959). Briefly: NVS_TR_hDAT: NovaScreen (NVS) Transporter Assay for human Dopamine Transporter (DAT) (AID 2283374).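 Further: activity means loss of bound radioligand signal relative to DMSO.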 The method, boiled down: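 Cell-free radioligand displacement binding at human DAT, 1 h after dosing, with filtration and scintillation counting. Primary screen in duplicate at 25 uM, actives then in concentration series. Loss of bound signal versus DMSO scored.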
human Dopamine Transporter (DAT), SLC6A3 (gene 6531), sequence (Q01959 whole entry, looked up): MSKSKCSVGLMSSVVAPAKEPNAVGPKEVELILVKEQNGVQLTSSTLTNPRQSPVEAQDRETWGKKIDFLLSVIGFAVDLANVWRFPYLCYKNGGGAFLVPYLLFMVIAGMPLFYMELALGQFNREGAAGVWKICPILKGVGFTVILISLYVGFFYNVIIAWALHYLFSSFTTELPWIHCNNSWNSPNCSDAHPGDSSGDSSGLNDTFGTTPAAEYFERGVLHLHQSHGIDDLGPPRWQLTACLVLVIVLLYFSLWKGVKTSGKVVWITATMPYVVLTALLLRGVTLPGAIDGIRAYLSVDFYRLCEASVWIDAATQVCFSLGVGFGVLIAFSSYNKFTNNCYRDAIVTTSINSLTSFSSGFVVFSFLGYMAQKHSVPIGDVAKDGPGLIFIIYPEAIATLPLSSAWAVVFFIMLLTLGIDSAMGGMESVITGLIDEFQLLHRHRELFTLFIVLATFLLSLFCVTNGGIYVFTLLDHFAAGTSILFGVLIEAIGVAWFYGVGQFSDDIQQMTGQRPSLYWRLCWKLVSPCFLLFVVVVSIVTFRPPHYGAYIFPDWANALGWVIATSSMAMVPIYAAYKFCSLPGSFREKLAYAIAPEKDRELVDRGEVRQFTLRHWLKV

In assay [4] the target is human Norepinephrine Transporter (NET), SLC6A2 (gene 6530) (UniProt P23975). Briefly: NVS_TR_hNET: NovaScreen (NVS) Transporter Assay for human Norepinephrine Transporter (NET) (AID 2283377).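 On AC50: displacement of radioligand from human NET seen as loss of scintillation signal.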 Put shortly:
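Cell-free radioligand binding using CHO-derived membrane protein expressing human NET, read by filter scintillation counting 1 h after dosing; loss of signal vs DMSO. Initial duplicate screen at 25 uM, actives retested in concentration series.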

Assay [5] concerns the target Peroxisome proliferator-activated receptor gamma (Homo sapiens) (UniProt P37231). In words: NVS_NR_hPPARg: NovaScreen (NVS) Nuclear Receptor Binding Assay for human Peroxisome Proliferator-activated Receptor gamma (PPARg) (AID 2283370). The method, boiled down: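 Fluorescence polarization measures competitive binding to extracted PPARg in a cell-free format. Reading is taken at 2 h; activity is signal loss relative to DMSO. Screening at 25 uM in duplicate preceded confirmatory dose series.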

Assay [6] addresses human Adenosine Transporter (Adot), SLC29A1 (gene 2030) (UniProt Q99808). Briefly: NVS_TR_hAdoT: NovaScreen (NVS) Transporter Assay for human Adenosine Transporter (Adot) (AID 2283368). Put shortly: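 U937-derived membranes, cell-free radioligand binding, filter scintillation 1 h after dosing. 25 uM duplicate screen; hits (e.g. 30% inhibition) run in concentration-response up to 50 uM; loss of signal versus DMSO.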

Assay [7] deals with human Serotonin Transporter (SERT), SLC6A4 (gene 6532) (UniProt P31645). Briefly: NVS_TR_hSERT: NovaScreen (NVS) Transporter Assay for human Serotonin Transporter (SERT) (AID 2283372). The method, boiled down: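 Radioligand binding to native SERT in human platelet membranes, read by filter-based scintillation counting 1 h after dosing. Primary screen in duplicate at 25 uM; actives followed up in concentration series; loss of signal versus DMSO baseline.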
human Serotonin Transporter (SERT), SLC6A4 (gene 6532), sequence (P31645 whole entry, looked up): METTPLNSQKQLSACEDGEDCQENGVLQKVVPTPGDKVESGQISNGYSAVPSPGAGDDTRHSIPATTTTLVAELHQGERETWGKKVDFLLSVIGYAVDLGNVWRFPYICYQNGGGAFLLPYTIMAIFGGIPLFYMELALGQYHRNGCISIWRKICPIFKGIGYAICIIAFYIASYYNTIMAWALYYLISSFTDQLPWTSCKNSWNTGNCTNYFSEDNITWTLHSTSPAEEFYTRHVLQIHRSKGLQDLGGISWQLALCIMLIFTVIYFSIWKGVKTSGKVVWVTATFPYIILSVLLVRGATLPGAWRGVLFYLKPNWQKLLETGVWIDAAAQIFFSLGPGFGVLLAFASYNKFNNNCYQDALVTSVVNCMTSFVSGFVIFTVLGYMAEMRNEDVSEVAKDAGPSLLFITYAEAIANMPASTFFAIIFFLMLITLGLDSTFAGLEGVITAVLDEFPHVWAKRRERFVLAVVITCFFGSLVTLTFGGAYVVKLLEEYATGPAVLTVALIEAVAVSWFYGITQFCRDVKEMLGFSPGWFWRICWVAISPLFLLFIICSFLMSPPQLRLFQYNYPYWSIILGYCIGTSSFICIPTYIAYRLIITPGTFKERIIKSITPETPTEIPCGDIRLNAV

In assay [8] the test system is rat Norepinephrine Transporter (NET), gene 83511. In words: NVS_TR_rNET: NovaScreen (NVS) Transporter Assay for rat Norepinephrine Transporter (NET) (AID 2283373). Put shortly: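 Rat forebrain membranes; radioligand binding measured by filter-based scintillation counting 1 hour after dosing. Loss of specific binding versus DMSO baseline scored; primary screen in duplicate at 25 uM, actives followed up in concentration series.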

Assay [9] addresses rat Serotonin Transporter (SERT), Slc6a4 (gene 25553) (UniProt P31652). In words: NVS_TR_rSERT: NovaScreen (NVS) Transporter Assay for rat Serotonin Transporter (SERT) (AID 2283375). Put shortly:
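Steps: rat forebrain membranes dosed with chemical (25 uM duplicate primary; concentration series for actives); 1 h incubation; labelled ligand bound, filtered, counted by scintillation. Activity scored as signal loss vs DMSO.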

Assay [10] concerns the target Norway rat Vesicular Monoamine Transporter (VMAT2), neurotransmitter transporter, Slc18a2 (gene 25549) (UniProt Q01827). Briefly: NVS_TR_rVMAT2: NovaScreen (NVS) Transporter Assay for Norway rat Vesicular Monoamine Transporter (VMAT2), neurotransmitter transporter (AID 2283376).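 Further: actives lower the bound radioligand signal below the DMSO level.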 The method, boiled down:
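Radioligand displacement binding on rat forebrain tissue preparation, filter-based scintillation read-out 1 hour after dosing. Primary screen in duplicate at 25 uM, then concentration series for actives; loss of signal versus DMSO.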

This note sets out measurements from PubChem BioAssay (EPA / NIEHS).

Molecules are shown by their SMILES. Values joined by “and” are separate entries in the source; they are usually repeats but may differ in a detail not shown here. Equal entries are not always repeated. Inconclusive results are not listed. Some compounds were tested as several samples or in several runs, with calls that do not always agree. Active and inactive are the calls of the source. How the source made its calls: active means hit-call score of the fitted dose curve at least 0.9, where 1 is the maximum; inconclusive means response in the unintended direction; inactive means score below 0.9.

guinea pig Sigma Receptor, Non-selective Binding, SIGMAR1 (gene 100135589), sequence (Q60492 whole entry, looked up): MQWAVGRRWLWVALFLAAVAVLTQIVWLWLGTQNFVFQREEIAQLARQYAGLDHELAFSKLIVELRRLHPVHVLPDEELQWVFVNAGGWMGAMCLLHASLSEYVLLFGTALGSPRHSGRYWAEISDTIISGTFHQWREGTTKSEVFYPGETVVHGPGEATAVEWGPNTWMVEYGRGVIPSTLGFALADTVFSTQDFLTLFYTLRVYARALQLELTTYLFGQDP
Peroxisome proliferator-activated receptor gamma (Homo sapiens), sequence (P37231 whole entry, looked up): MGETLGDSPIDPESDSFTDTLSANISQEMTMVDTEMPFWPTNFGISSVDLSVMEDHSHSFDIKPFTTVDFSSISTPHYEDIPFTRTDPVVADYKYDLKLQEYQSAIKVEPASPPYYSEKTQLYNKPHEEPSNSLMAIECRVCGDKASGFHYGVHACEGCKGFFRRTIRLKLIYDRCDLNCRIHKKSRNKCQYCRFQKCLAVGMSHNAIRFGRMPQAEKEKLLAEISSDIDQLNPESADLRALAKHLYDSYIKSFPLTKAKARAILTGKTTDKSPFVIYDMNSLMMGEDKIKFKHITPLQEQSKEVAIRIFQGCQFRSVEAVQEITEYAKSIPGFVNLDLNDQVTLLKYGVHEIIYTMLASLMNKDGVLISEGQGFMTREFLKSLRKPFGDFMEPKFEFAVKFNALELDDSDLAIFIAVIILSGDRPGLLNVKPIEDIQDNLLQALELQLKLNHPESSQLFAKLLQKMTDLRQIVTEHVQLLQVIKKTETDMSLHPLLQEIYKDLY
Norway rat Vesicular Monoamine Transporter (VMAT2), neurotransmitter transporter, Slc18a2 (gene 25549), sequence (Q01827 whole entry, looked up): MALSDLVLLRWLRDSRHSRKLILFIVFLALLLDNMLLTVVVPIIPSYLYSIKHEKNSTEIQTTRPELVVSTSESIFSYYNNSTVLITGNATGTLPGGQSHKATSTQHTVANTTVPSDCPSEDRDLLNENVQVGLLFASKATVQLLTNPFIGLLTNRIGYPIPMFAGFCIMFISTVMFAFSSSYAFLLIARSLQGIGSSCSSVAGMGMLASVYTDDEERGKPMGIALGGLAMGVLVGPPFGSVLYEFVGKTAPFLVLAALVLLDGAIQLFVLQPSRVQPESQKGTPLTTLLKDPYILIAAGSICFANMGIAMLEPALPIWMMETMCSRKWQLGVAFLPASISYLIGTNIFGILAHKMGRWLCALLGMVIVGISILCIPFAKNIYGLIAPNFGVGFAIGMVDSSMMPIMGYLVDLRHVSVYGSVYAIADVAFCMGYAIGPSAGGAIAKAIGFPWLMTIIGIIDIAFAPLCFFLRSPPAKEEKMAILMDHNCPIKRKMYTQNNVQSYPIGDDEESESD
human Norepinephrine Transporter (NET), SLC6A2 (gene 6530), sequence (P23975 whole entry, looked up): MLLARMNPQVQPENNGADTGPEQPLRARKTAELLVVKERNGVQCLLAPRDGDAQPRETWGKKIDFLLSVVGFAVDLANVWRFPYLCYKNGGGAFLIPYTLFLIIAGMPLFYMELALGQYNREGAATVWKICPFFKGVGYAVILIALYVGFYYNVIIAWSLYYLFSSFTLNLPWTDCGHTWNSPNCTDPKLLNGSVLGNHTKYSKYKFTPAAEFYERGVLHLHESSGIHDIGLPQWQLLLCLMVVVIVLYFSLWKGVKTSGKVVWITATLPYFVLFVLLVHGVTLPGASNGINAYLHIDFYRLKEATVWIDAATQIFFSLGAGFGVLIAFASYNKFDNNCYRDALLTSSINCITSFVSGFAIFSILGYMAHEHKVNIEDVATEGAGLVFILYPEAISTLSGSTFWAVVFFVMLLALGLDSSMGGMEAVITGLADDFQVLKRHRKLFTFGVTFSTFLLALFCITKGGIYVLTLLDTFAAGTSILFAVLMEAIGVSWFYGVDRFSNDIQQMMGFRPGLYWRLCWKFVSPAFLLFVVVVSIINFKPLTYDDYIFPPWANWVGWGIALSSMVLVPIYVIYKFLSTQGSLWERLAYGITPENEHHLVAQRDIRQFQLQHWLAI
rat Serotonin Transporter (SERT), Slc6a4 (gene 25553), sequence (P31652 whole entry, looked up): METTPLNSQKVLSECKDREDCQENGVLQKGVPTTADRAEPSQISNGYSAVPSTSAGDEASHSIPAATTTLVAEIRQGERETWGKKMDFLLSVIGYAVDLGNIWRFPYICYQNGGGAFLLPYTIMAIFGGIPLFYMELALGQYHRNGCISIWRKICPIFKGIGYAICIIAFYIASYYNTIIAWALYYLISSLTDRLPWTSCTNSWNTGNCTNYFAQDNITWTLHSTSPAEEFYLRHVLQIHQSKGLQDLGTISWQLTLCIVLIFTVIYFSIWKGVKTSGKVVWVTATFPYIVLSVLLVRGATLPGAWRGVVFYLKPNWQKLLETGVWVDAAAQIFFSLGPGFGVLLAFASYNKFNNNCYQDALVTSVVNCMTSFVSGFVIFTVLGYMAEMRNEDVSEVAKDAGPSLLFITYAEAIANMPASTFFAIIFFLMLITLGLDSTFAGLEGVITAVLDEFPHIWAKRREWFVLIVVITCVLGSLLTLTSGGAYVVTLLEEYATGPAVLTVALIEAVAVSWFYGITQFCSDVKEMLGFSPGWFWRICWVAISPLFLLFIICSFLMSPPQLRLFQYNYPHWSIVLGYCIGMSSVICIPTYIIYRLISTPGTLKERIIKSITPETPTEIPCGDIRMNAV
human Adenosine Transporter (Adot), SLC29A1 (gene 2030), sequence (Q99808 whole entry, looked up): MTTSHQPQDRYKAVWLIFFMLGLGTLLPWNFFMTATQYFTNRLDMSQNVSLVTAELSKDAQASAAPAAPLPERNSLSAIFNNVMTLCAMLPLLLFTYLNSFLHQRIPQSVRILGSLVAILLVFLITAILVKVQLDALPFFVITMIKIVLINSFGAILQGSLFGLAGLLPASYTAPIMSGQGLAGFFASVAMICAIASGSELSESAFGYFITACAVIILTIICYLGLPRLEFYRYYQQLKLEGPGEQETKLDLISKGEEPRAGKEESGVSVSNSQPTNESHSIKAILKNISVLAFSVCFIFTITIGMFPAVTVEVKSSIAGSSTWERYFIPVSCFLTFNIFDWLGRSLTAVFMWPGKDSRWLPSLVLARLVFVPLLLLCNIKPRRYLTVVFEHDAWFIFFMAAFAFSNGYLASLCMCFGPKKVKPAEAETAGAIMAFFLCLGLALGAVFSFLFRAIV

As to `Nc1ccc(-c2ccc(N)c(Cl)c2)cc1Cl`, the AC50 is 32.5 µM (active) in [1], 3.73 µM (active) in [2], 1.63 µM (active) in assay [3] and 3.04 µM (active) in assay [4].
With `COP(=O)(OC)O/C(=C\Cl)c1cc(Cl)c(Cl)cc1Cl`, in assay [5], the outcome was inactive.
In the case of `CCOP(=S)(OCC)Oc1nc(Cl)c(Cl)cc1Cl`, in [5], the compound was classed as inactive.
For the compound `CCOC(=O)/C=C(C)/C=C/C[C@@H](C)CCCC(C)C`, the AC50 in assay [1] is 11 µM (active).
As to `O=C1C(Cl)=C(Cl)C(=O)c2ccccc21`, the outcome in assay [5] was inactive.
The same measure, in the same setting: to `Clc1ccc(C2(Cn3cncn3)CC(Br)CO2)c(Cl)c1` (stereo not drawn) belongs “inactive”.
Take `CCN1CCC2(CC1)COc1cc3c(cc12)N(C(=O)c1ccc(-c2ccc(-c4nnc(C)o4)cc2C)cc1)CC3`: the AC50 in assay [1] is 3.01 µM (active); in [6] it was 1.11 µM (active); in assay [2], 7.47 µM (active); in [3], 6.34 µM (active); in [9] it was 7.6 µM (active); in [4] it was 10.1 µM (active). Also, the compound was called inactive in assay [7] and in assay [8].
For `CCC[CH2][Sn]([Cl])([Cl])[Cl]`, in assay [5], the compound was classed as inactive.
Turning to `CC(C)(C)CC(C)(C)c1ccc(O)cc1`, the compound was classed as inactive in assay [2] and in assay [10]. In addition, the AC50 in [3] is 15.1 µM (active); in assay [4], 11.7 µM (active).
With `Cc1ccccc1C(=O)Nc1cccc(OC(C)C)c1`, in assay [5], the compound was called inactive.
In the case of `Nc1ccc(Cl)cc1C(=O)c1ccccc1`, the AC50 was 6.19 µM (active) in assay [2], 1.73 µM (active) in assay [3] and 12 µM (active) in assay [4].
Turning to `CC(=O)[O][Hg][c]1ccccc1`, the AC50 in assay [6] was 11.8 µM (active); in assay [3], 12.4 µM (active); in assay [4], 0.212 µM (active).
As to `O=C1C2(Cl)C3(Cl)C4(Cl)C(Cl)(Cl)C5(Cl)C3(Cl)C1(Cl)C5(Cl)C24Cl` (stereo not drawn), in assay [5], the compound was classed as inactive. Further, in assay [4], the AC50 was 1.57 µM (active) and 1.82 µM (active) and 869 nM (active).
In the case of `O=C(O)C(Cl)(Cl)Cl`, the result in [10] was inactive.
Still for that read-out and setting: to `CCCCC(CC)CO[N+](=O)[O-]` (stereo not drawn) belongs “inactive”.
As to `O=C(OC1CCCCC1)c1ccccc1C(=O)OC1CCCCC1`, the compound was called inactive in assay [5].
Same read-out and setting: to `CCC(C)(C)c1ccc(O)c(C(C)(C)CC)c1` belongs “inactive”.
With `CCCCCCCCC(=O)NCc1ccc(O)c(OC)c1`, the outcome in [10] was inactive.
Consider `O=C(O)C(F)(F)C(F)(F)C(F)(F)C(F)(F)C(F)(F)C(F)(F)C(F)(F)C(F)(F)C(F)(F)C(F)(F)F`, for which the AC50 in assay [5] was 6.31 µM (active). For the same compound, the compound was called inactive in assay [4].
Regarding `CC(C)(OO)c1ccccc1`, the outcome in [5] and in [4] was inactive.
Turning to `COP(=S)(OC)Oc1ccc(S(=O)(=O)N(C)C)cc1`, the compound was called inactive in [10].
Take `CCOC(=O)Nc1cccc(OC(=O)Nc2ccccc2)c1`: in assay [4], the AC50 is 3.25 µM (active).
Regarding `O=[N+]([O-])c1ccc2c3c(cccc13)CC2`, the AC50 in [9] is 18.2 µM (active).
For `Cn1sc(Cl)cc1=O`, in assay [3], the compound was called inactive. Further, the AC50 in assay [4] was 1.59 µM (active).
As to `CC(=[OH+])/C=C(/C)[O-].CC(=[OH+])/C=C(/C)[O-].CC(=[OH+])/C=C(/C)[O-].[Fe]`, the compound was classed as inactive in [10].
For the compound `CCOP(=S)(OCC)SCSP(=S)(OCC)OCC`, the AC50 in assay [3] is 25 µM (active). In addition, the compound was called inactive in [4].
Turning to `CCC[CH2][Sn]([CH2]CCC)([CH2]CCC)[O]C(=O)c1ccccc1`, in [5], the AC50 was 1.83 µM (active) and the call was inactive.
For `CCCCCCCCc1ccc(O)cc1`, in assay [5], the result was inactive.
On to `CNC(=O)O/N=C/C(C)(C)S(C)=O` (stereo not drawn), for which the call in [5] was inactive.
`COP(=S)(OC)Oc1ccc(Sc2ccc(OP(=S)(OC)OC)cc2)cc1`: in assay [5], the AC50 is 0.13 µM (active) and the outcome was inactive. Moreover, the AC50 in assay [4] was 1.39 µM (active).
With `COc1cccc(C=O)c1`, the outcome in assay [10] was inactive.
Take `Cc1cc(Cl)ccc1O[C@H](C)C(=O)O`: the outcome in [4] was inactive.
In the case of `CN(C)N=O`, the result in [5] was inactive.
On to `COP(=S)(OC)Oc1cc(Cl)c(Cl)cc1Cl`, for which the outcome in [4] was inactive.
`O=C(Cl)c1ccc(Cl)cc1`: the result in assay [10] and in assay [4] was inactive.
Regarding `O=C(O)C(F)(F)C(F)(F)C(F)(F)C(F)(F)C(F)(F)C(F)(F)F`, the compound was called inactive in assay [5].
As to `Oc1c(I)cc(I)cc1I`, the AC50 in assay [4] is 25 µM (active).
On to `CC(C)(c1ccccc1)c1ccc(O)c(C(C)(C)c2ccccc2)c1`, for which the outcome in assay [3] and in assay [4] was inactive.
With `CC(C)(C)c1cc(O)ccc1O`, in assay [4], the AC50 was 13.8 µM (active).
With `O=Cc1cccc(Oc2ccccc2)c1`, in assay [3], the AC50 is 5.52 µM (active).
Turning to `ClC1(Cl)C2(Cl)C3(Cl)C4(Cl)C(Cl)(Cl)C5(Cl)C3(Cl)C1(Cl)C5(Cl)C24Cl` (stereo not drawn), the compound was classed as inactive in assay [5].
